The values below come from PubChem BioAssay (Tox21).

Assay [1] in a line: A CellTox Green Cytotoxicity Assay to monitor cytotoxicity in HepG2 cells - 0 hour (AID 1224882). Note: nearly all actives have a fitted effect of over 35% in size. The gist of the method:
(§1)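 Measurements at 0, 8, 16, 24, 32 and 40 h of treatment captured CellTox Green fluorescence in HepG2 cells that had been co-plated with reagent and preincubated 5 h at 37 C/5% CO2.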

The nature of assay [2]: A CellTox Green Cytotoxicity Assay to monitor cytotoxicity in HepG2 cells - 32 hour (AID 1224883). Note: nearly all actives have a fitted effect of over 50% in size. In outline:
as §1

Assay [3] is described as follows: qHTS RealTime-Glo MT Cell Viability Assay in HepG2 cells - 16 hour (AID 1224885). Note: nearly all actives have a fitted effect of over 50% in size. The gist of the method: (§2)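 Tox21 10K library screened in qHTS format on HepG2 cells carrying RealTime-Glo reagents. Compounds were added after a 5 h preincubation, and the luminescent signal from continuous culture was measured repeatedly during 40 h treatment.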
Assay [4] can be described thus: qHTS RealTime-Glo MT Cell Viability Assay in HEK293 cells - 24 hour (AID 1224886). Note: top concentration of the series differs between compounds; nearly all actives have a fitted effect of over 50% in size. In outline:
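Luminescence generated by NanoLuc from substrate produced by living HEK293 cells served as the viability signal. Each value reflects the reading at its stated time point during continuous 40 h compound exposure at 37 C.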

Assay [5] can be described thus: qHTS RealTime-Glo MT Cell Viability Assay in HEK293 cells - 8 hour (AID 1224887). Note: top concentration of the series differs between compounds; nearly all actives have a fitted effect of over 50% in size. In outline: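 HEK293 + NanoLuc + prosubstrate, 600 cells/well; 5 h, 37 C/5% CO2; compound 23 nL in DMSO by pintool; 37 C; luminescence read at 0, 8, 16, 24, 32 and 40 h time points.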
Assay [6] can be described thus: A CellTox Green Cytotoxicity Assay to monitor cytotoxicity in HEK293 cells - 16 hour (AID 1224888). Note: nearly all actives have a fitted effect of over 35% in size. In outline:
(§3)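 Tox21 screen in HEK293: membrane-impermeant cyanine dye fluoresces on binding dead-cell DNA; compound pinned 5 h post-seeding, plates held at 37 C, signal read repeatedly through 40 h.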

A short description of assay [7]: qHTS RealTime-Glo MT Cell Viability Assay in HepG2 cells - 0 hour (AID 1224889). Note: nearly all actives have a fitted effect of over 50% in size. Note: potency is the fitted concentration of half-maximal effect. In outline:
as §2
(In general: Quantitative high-throughput screening tests each substance at several concentrations.)

The nature of assay [8]: A CellTox Green Cytotoxicity Assay to monitor cytotoxicity in HepG2 cells - 8 hour (AID 1224890). Note: nearly all actives have a fitted effect of over 45% in size. In outline:
as §1

Assay [9] in a line: qHTS assay to identify small molecule antagonists of the estrogen receptor alpha (ER-alpha) signaling pathway using the BG1 cell line in the presence of 0.1 nM 17-beta-estradiol - cell viability counter screen (AID 1259241). Note: nearly all actives have a fitted effect of over 40% in size. In outline: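 VM7Luc4E2, 4,000 cells/well, phenol red-free medium + 10% charcoal-stripped FBS; 24 hr plating; cpd + 0.1 nM E2 final, 22 hr 37C/5% CO2; CellTiter-Fluor 30 min, fluorescence.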

A short description of assay [10]: qHTS assay to identify small molecule antagonists of the androgen receptor (AR) signaling pathway using the MDA cell line in the presence of 0.5 nM R1881 - cell viability counter screen (AID 1259242). Note: nearly all actives have a fitted effect of over 45% in size. The gist of the method: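 Concentration-response screen of compounds for toxicity in MDA-kb2 reporter cells: 16 hr at 37C with 0.5 nM R1881, endpoint live-cell protease fluorescence measured in the reporter wells.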

Assay [11] concerns the target Estrogen receptor (Homo sapiens) (UniProt P03372). Nature of the assay: qHTS assay to identify small molecule antagonists of the estrogen receptor alpha (ER-alpha) signaling pathway using the BG1 cell line in the presence of 0.1 nM 17-beta-estradiol (AID 1259244). Note: nearly all actives have a fitted effect of over 50% in size. In outline:
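Compounds were tested against 0.1 nM (final) 17beta-estradiol in VM7Luc4E2 cells, which express full-length ER-alpha and an ERE-luciferase reporter; luminescence was recorded following 22 h exposure.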

The nature of assay [12]: qHTS assay to identify small molecule HDAC inhibitors (AID 1259364).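 Note: wild-type HCT-116 cells with endogenous class I/II HDAC activity; top concentration of the series differs between compounds; nearly all actives have a fitted effect of over 45% in size.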 The gist of the method:
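Screening used wild-type human colon HCT-116 cells incubated overnight, dosed with compounds for 2 hours, and assayed with a homogeneous luminogenic HDAC I/II reagent for 30 minutes at room temperature.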

Assay [13] can be described thus: qHTS assay to identify small molecule agonists of the sonic hedgehog signaling (Shh) pathway - cell viability counter screen (AID 1259366). Note: nearly all actives have a fitted effect of over 50% in size. In outline:
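Cytotoxicity counter screen run in the same wells as the Shh reporter assay. NIH/3T3 cells carrying a Gli1 response element–driven luciferase were treated with DMSO-dissolved compounds for 24hr, and live-cell protease activity was measured with CellTiter-Fluor.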

Assay [14] can be described thus: qHTS assay to identify small molecule antagonists of the sonic hedgehog signaling (Shh) pathway - cell viability counter screen (AID 1259367). Note: nearly all actives have a fitted effect of over 55% in size. The gist of the method: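 Fluorescence read-out (CellTiter-Fluor, 1 hr at 37C) taken after 23 hr compound treatment of 3T3 Gli1-Luc cells stimulated with conditioned medium. Cells were seeded at 2,000 per well and pre-incubated 4 hr.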

Assay [15] in a line: qHTS assay to identify small molecule agonists of the sonic hedgehog signaling (Shh) pathway (AID 1259368; calls by dose curve;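 note: NIH/3T3-derived 3T3Gli1-Luc cells carrying a stable Gli1-driven firefly luciferase reporter; series mostly up to about 92 µM; nearly all actives have a fitted effect of over 15% in size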). In outline: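 Hedgehog pathway agonism scored by increased firefly luciferase luminescence in 3T3Gli1-Luc cells treated 24 hr at 37 C; detection used a 30 min room-temperature reagent incubation.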
Assay [16] in a line: qHTS assay to identify small molecule antagonists of the sonic hedgehog signaling (Shh) pathway (AID 1259369; calls by dose curve; note: nearly all actives have a fitted effect of over 45% in size; note: potency is the fitted concentration of half-maximal effect). The gist of the method:
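NIH/3T3 stable Gli1-Luc clone, 2,000 cells/well, 4hr settle; cpd + conditioned medium 24hr; Luc reagent 30min RT; luminescence.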

The nature of assay [17]: A CellTox Green Cytotoxicity Assay to monitor cytotoxicity in HEK293 cells - 8 hour (AID 1224884). Note: nearly all actives have a fitted effect of over 35% in size. The gist of the method:
as §3

Assay [18] in a line: qHTS assay to identify small molecule phospholipidosis (PLD) inducers (AID 1259344; active = well fitted curve in the direction sought with a large enough effect; an effect the other way counts as inactive or inconclusive). In outline:
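Read-out is LipidTOX Red fluorescence (ex 595/em 615) imaged in HepG2 cells after 24 h compound exposure at 37 C, with Hoechst nuclear counterstain (ex 352/em 461) allowing per-cell normalisation.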

A short description of assay [19]: qHTS assay to identify small molecule HDAC inhibitors - cell viability counter screen (AID 1259365). The gist of the method: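 Luminescence from CellTiter-Glo, developed 30min at room temperature, reports viability of wild-type HCT-116 cells treated 2hr with compounds at 37 C and 5% CO2 after overnight plating.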

Structures are written as SMILES. A number with no mark means an inactive call. Results filed as inconclusive are left out. The source made the active and inactive calls. Unless noted, calls come from the whole dose curve; as a rule, active = well fitted curve in the direction sought with a large enough effect in the repeat runs; inconclusive = weak or mixed curves; inactive = no such curve, though single readings can be large; an effect the other way counts as inactive or inconclusive.

Estrogen receptor (Homo sapiens), sequence (P03372 whole entry, looked up): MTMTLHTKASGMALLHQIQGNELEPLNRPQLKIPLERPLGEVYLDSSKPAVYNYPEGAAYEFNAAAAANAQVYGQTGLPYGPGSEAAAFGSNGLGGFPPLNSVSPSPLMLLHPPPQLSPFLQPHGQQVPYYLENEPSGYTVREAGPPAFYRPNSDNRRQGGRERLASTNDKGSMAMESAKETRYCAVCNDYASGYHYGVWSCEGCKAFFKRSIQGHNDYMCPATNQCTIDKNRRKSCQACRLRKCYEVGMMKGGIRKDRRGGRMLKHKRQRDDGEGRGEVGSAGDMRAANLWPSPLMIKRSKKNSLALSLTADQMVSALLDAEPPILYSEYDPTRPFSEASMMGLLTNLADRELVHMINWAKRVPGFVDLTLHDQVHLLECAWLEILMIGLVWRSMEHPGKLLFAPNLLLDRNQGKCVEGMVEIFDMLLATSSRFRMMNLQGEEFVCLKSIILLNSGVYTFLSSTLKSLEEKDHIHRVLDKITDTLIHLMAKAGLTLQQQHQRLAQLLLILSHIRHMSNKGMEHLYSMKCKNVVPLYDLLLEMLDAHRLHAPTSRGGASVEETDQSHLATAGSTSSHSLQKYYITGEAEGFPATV

`[K+]`: the Potency entry in assay [1], in assay [2], in assay [4], in [5], in assay [7] and in [12] was “inactive” each time. Further, the Potency result in assay [13], in [14] and in assay [16] was “inactive” in each case. The call in assay [3], in assay [6], in assay [8], in assay [9], in [10] and in [11] was inactive. In addition, the outcome in assay [15] was inactive.
For `CCCC(=O)O[C@]1(C(=O)CC)CC[C@H]2[C@@H]3CCC4=CC(=O)CC[C@]4(C)[C@H]3[C@@H](O)C[C@@]21C`, the Potency result in assay [1], in [2], in assay [5], in assay [12], in [13] and in assay [14] was “inactive” each time. The compound was called inactive in assay [17], in assay [3], in assay [6], in assay [8], in assay [9] and in assay [10]. The result in assay [15] was inactive. Moreover, in assay [7], the Potency is 1.69 µM (active).
As to `Cc1ccnc(NS(=O)(=O)c2ccc(N)cc2)n1`, the Potency result in assay [1], in assay [2], in [4], in assay [5], in assay [7] and in assay [12] was “inactive” throughout. In addition, the Potency entry in assay [13] and in assay [16] was “inactive” in each case. Also, the compound was called inactive in [17], in [6], in assay [8], in [9], in assay [10] and in assay [18]. In addition, the compound was called inactive in assay [19] and in assay [15].
Consider `C=CC(=O)OCCCl`, for which the Potency result in [1], in assay [2], in assay [4], in [5], in assay [7] and in [12] was “inactive” each time. Also, the Potency result in assay [13], in [14] and in assay [16] was “inactive” throughout. The compound was classed as inactive in assay [17], in assay [6], in assay [8], in [9], in assay [10] and in [11]. The result in [19] and in assay [15] was inactive.
With `COc1cc(-c2ccc(=O)[nH]n2)ccc1OC(F)F`, the Potency entry in assay [1], in [2], in assay [4], in [5], in assay [7] and in assay [12] was “inactive” throughout. The Potency entry in [13], in [14] and in [16] was “inactive” in each case. Moreover, the outcome in [3], in assay [6], in assay [8], in [9], in [10] and in assay [18] was inactive. Further, the outcome in assay [15] was inactive.
On to `CCCCOC(=O)CCC(C)=O`, for which the Potency result in assay [1], in assay [2], in assay [4], in assay [5], in [7] and in [12] was “inactive” throughout. For the same compound, the Potency result in assay [13] and in assay [14] was “inactive” in each case. Besides, the call in assay [17], in assay [6], in [8], in assay [9], in [10] and in assay [11] was inactive. Moreover, the compound was called inactive in [19].
Take `C[N+]12CCC(CC1)C(OC(=O)C(O)(c1ccccc1)c1ccccc1)C2` (configuration not stated): the Potency result in [1], in assay [2], in assay [4], in assay [5], in assay [7] and in assay [12] was “inactive” in each case. Also, the Potency entry in assay [13], in [14] and in assay [16] was “inactive” each time. Further, the result in assay [3], in assay [6], in assay [8], in assay [9], in assay [10] and in [18] was inactive. Also, the result in assay [19] and in assay [15] was inactive.
With `CC1=CCC(O)(C(C)C)CC1` (configuration not stated), the Potency entry in assay [1], in [2], in assay [4], in assay [5], in [7] and in [12] was “inactive” throughout. The Potency entry in [13] and in assay [16] was “inactive” each time. Besides, the compound was called inactive in assay [17], in assay [6], in assay [8], in [9], in assay [10] and in assay [11]. Also, the call in [19] was inactive.
Take `C[C@@H]1C[C@H]2[C@@H]3C[C@H](F)C4=CC(=O)C(Cl)=C[C@]4(C)[C@@]3(F)[C@@H](O)C[C@]2(C)[C@@]1(O)C(=O)CO`: the Potency entry in [1], in assay [2], in [4], in [5], in assay [12] and in assay [13] was “inactive” in each case. Moreover, in [14], the Potency result is “inactive”. Moreover, the compound was classed as inactive in assay [17], in assay [6], in [8], in [10], in [11] and in assay [18]. Also, the compound was classed as inactive in [19] and in assay [15]. In assay [16], the Potency was 18.8 µM (active).
